3T3 cytotox – kills NIH 3T3 cells; AID 1345082; NIH 3T3 viability, CellTiter-Glo ATP luminescence, 48-72 h; hit rate 4.3% among 94,000; Potency, µM (titrated, usually from 96.7 µM), for the others: top-dose activity change, negative = cytotoxicity, actives largely listed as inhibitors; note: % is set by controls: 0 for no effect and ±100 for the full control effect; nearly all actives have a fitted effect of over 55% in size
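Cytotoxicity is measured as loss of cellular ATP: NIH 3T3 cells (400/well) are exposed to compound for 48 or 72 hr at 37 °C, then CellTiter-Glo luminescence is imaged after 10 min at room temperature.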
HEK293 viab – cell viability loss counter-screen; HEK-293-SNCA-luc viability, GF-AFC fluorescence, 24 h; Potency, µM (series often up to 57.1 µM), inactives show at the top dose activity change, negative = cytotoxicity, actives largely listed as cytotoxic; hit rate 0.12% among 150,000;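 note: 0% = DMSO-treated cells and -100% = medium-only wells without cells; nearly all actives have a fitted effect of over 30% in size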
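HEK-293-SNCA-luc cells (1500/well) plated 24 h, then exposed 24 h to a dilution series; GF-AFC added 30 min at 37C, fluorescence 405/540 nm; normalised to medium-only and DMSO wells, Hill fit.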
Luciferase inh – Photinus pyralis luciferase inhibition | P08659 | purified P. pyralis luciferase, luminescence, biochemical | hit rate 2.5% among 76,000 | Potency, µM (highest dose often 115 µM), most hits filed as inhibitors; note: % is set by controls: 0 for no effect and ±100 for the full control effect; nearly all actives have a fitted effect of over 65% in size
Target sequence (P08659 whole entry, looked up): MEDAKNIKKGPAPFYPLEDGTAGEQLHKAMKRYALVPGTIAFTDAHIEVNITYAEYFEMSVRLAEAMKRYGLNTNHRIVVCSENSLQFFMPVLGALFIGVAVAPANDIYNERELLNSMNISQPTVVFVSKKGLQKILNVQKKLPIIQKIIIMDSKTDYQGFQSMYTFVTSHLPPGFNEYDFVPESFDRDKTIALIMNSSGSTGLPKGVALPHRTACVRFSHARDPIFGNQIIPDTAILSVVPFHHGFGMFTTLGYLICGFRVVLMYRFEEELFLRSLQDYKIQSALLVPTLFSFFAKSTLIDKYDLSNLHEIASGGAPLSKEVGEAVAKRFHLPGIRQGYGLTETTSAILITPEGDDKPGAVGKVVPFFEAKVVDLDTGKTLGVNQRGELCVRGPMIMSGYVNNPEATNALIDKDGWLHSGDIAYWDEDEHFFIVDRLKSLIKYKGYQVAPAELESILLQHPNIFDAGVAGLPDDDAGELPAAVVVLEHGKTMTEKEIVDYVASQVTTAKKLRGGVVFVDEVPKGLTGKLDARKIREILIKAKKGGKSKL
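Luminescence read by CCD imaging after purified firefly luciferase (10nM final) was added to substrate buffer holding 10uM D-luciferin and 10uM ATP, pH 7.5, pre-dosed with compound.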
hNpr1 antagonist – blocks ANP-stimulated signaling of human Npr1 receptor; P16066; HEK293 hNpr1 GloSensor cGMP, ANP-stimulated luminescence; Potency, µM (top dose mostly 46.3 µM), for the others: top-dose activity change, negative = inhibition, usual class: inhibitors; hit rate 1.6% among 76,000; AID 1347048; calls by dose curve; note: % is set by controls: 0 for no effect and ±100 for the full control effect; nearly all actives have a fitted effect of over 60% in size
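HEK293 cells stably expressing human Npr1 and cGMP GloSensor pGS-40F, loaded 2 h with 2% GloSensor reagent, given compound 30 min at room temperature. Luminescence read before and 20 min after 0.1 nM hNppA.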
SNCA expr inhib – SNCA gene expression inhibition | HEK-293 SNCA-luciferase knock-in, luminescence, 24 h | Potency, µM (doses to about 57.2 µM), for the others: at the highest dose activity change, negative = inhibition, usual class: inhibitors | hit rate 0.17% among 140,000;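 note: plate controls were DMSO cells for no effect and cell-free wells for full effect; nearly all actives have a fitted effect of over 45% in size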
HEK cytotox – cytotoxic compounds in HEK 293 cells; HEK 293 viability, ATP luminescence (CellTiter-Glo), 48-72 h; Potency, µM (highest dose often 115 µM), inactives show top-dose activity change, negative = cytotoxicity, actives largely listed as inhibitors; hit rate 6.6% among 94,000; note: % is set by controls: 0 for no effect and ±100 for the full control effect; nearly all actives have a fitted effect of over 60% in size
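ATP-coupled CellTiter-Glo luminescence served as viability read-out, recorded 10 min after reagent addition at room temperature. HEK 293 cells, 250 cells/well, had been incubated with pintool-transferred compound for 48 or 72 hr at 37 degree Celsius.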
Npr1 antag conf – hNpr1 antagonism, confirmation assay. Potency, µM (highest dose often 57.6 µM), without a hit: at the top dose activity change, negative = inhibition, usual class: inhibitors. shares compounds with hNpr1 antagonist. HEK293 hNpr1 cGMP GloSensor luminescence, ANP-stimulated. AID 1347044. hit rate 76% among 1,400; calls by dose curve; note: nearly all actives have a fitted effect of over 70% in size
Npr2 selectivity – selectivity test of Npr1 antagonists against human Npr2; shares compounds with hNpr1 antagonist; HEK293 hNpr2 GloSensor cGMP luminescence, CNP-stimulated; Potency, µM (top dose mostly 57.6 µM), for inactives: top-dose activity change, negative = inhibition, most hits filed as inhibitors; hit rate 67% among 1,400; AID 1347046; calls by dose curve; note: nearly all actives have a fitted effect of over 70% in size
FLuc counter – FLuc enzyme inhibition, Npr1 counter-screen. hit rate 0.7% among 1,400. Potency, µM (top dose mostly 57.6 µM), for the others: at the highest dose activity change, negative = inhibition, actives largely listed as inhibitors. shares compounds with hNpr1 antagonist. purified FLuc enzyme, luminescence, Km substrate; note: 0% is about no effect
GloSensor cGMP – counter-screen for Npr1 antagonists: GloSensor control cell line; Potency, µM (highest dose often 57.6 µM), without a hit: at the top dose activity change, negative = inhibition, most hits filed as inhibitors; shares compounds with hNpr1 antagonist; hit rate 69% among 1,400; AID 1347051; HEK293 GloSensor cGMP, SNP-stimulated, luminescence; calls by dose curve; note: % is set by controls: 0 for no effect and ±100 for the full control effect; nearly all actives have a fitted effect of over 70% in size
Starred values were filed as active, the others as inactive; i = inactive; u = inconclusive; x = not tested or not shown; [ ] = another dose, or the depositor's remark. Only some compounds are listed: those with a hit (about 7.2% of all), similar ones and a draw of the others. Unless noted, calls come from the whole dose curve; as a rule, active = well fitted curve in the direction sought with a large enough effect; inconclusive = small, poorly fitted or top-dose-only effect, or another doubt; inactive = no such curve, though single readings can be large; an effect the other way counts as inactive or inconclusive. Potency is the fitted concentration of half-maximal effect.

SMILES | 3T3 cytotox | HEK293 viab | Luciferase inh | hNpr1 antagonist | SNCA expr inhib | HEK cytotox | Npr1 antag conf | Npr2 selectivity | FLuc counter | GloSensor cGMP
COCCN1CCOc2nc(-c3cc4ccccc4o3)ncc2C1=O | u | -5%[87.6 µM] | i | 13µM* | 8.9µM* | u | 9.9µM* | 9.9µM* | 0.5µM* | 7.9µM*
COCCCn1c(=O)c(C(=O)N2CCN(C(=O)Cc3cccc(Cl)c3)CC2)nc2cccnc21 | -18% | 7% | x | x | -4% | 3% | x | x | x | x
CC(=O)NCC1CCCN(Cc2ccc(-c3ccccc3C#N)o2)C1 (configuration not stated) | -26% | -13% | i | -22% | u | -21% | u | u | -1% | 8%
Cc1cc(CNC(=O)c2cc(-c3ccc(N4CCOCC4)cc3)cc3c2OCCN3C)no1 | u | 3% | u | 7% | -11% | u | x | x | x | x
COc1ccc(Nc2ccnc(N3CCCC(C(=O)NCC4CC4)C3)n2)cc1 (configuration not stated) | u | -6% | x | x | -7% | u | x | x | x | x
COc1cccc(-c2cc(C3CCN(C(=O)c4ccccc4Br)CC3)[nH]n2)c1 | u | -6% | i | 18µM* | 15% | 28µM* | 24µM* | 24µM* | 0% | 22µM*
COc1cccc(C(=O)N2CC(Oc3ccc(-c4noc(-c5ccccc5)n4)cc3)C2)c1 | i | -8% | i | 2% | 14% | 3% | x | x | x | x
COc1ccc(S(=O)(=O)NC[C@H]2Cn3c(-c4ccc(Cl)cc4)cnc3CO2)cc1 | 79µM* | -28%[87.6 µM] | i | u | -26%[87.6 µM] | 89µM* | u | u | -20%[86.2 µM] | -16%[86.2 µM]
O=C(c1cc(F)ccc1Cl)N1CCC(Cc2nc(-c3ccccc3)no2)CC1 | u | 6% | i | 11µM* | 17% | 50µM* | 14µM* | 15µM* | -12% | 12µM*
COc1ccc(NC(=O)CN2C(=O)NC(c3ccc(Cl)cc3)C3=C2COC3=O)c(OC)c1 (configuration not stated) | -28% | -11% | i | -1% | u | u | x | x | x | x
COc1ccc(OCC2(C)COc3ccc(C(=O)Nc4ccc(OC)nc4)cc3N2)cc1 (configuration not stated) | u | u | i | 35µM* | u | 56µM* | 35µM* | 40µM* | -12%[86.2 µM] | 35µM*
O=C(c1cccc(F)c1)N1CC(Oc2ccc(-c3noc(C4CCOCC4)n3)cc2)C1 | u | -20% | i | 6.3µM* | u | u | 4.3µM* | 5.4µM* | -6% | 3.4µM*
Cc1ccccc1C(=O)NC1CCCN(c2ccc3nnc(C)n3n2)C1 (configuration not stated) | u | x | x | x | x | -14%[172 µM] | x | x | x | x
CCc1ccc(NC(=O)Cn2c(-c3ccc(F)cc3)nc(C)c(CCO)c2=O)cc1 | -14% | -18% | i | 2% | -27% | u | x | x | x | x
O=C(N1CCOCC1)N1CCCN(c2ccc3nnc(-c4ccccc4)n3n2)CC1 | -18% | x | x | x | x | -22% | x | x | x | x
COc1cc(NC(=O)CC2=C3CCCCC3NC2=O)cc(OC)c1 (configuration not stated) | i | -6% | i | 4% | 20% | 4% | x | x | x | x
O=C1c2cnc(-c3ccncc3)nc2OCCN1Cc1ccc(F)cc1F | u | -18%[87.6 µM] | i | 18µM* | 8%[87.6 µM] | u | 31µM* | 25µM* | -2%[86.2 µM] | 22µM*
OC1CC(c2cc(N3CCN(c4nsc5ccccc45)CC3)ncn2)C1 (configuration not stated) | 18µM* | u | i | 1.6µM* | u | 11µM* | 2.7µM* | 3.1µM* | -13% | 2.4µM*
COc1cccc(CC(=O)N2CCC(n3cc(-c4nc(-c5ccccc5)no4)nn3)CC2)c1 | u | -12% | i | 10µM* | 33% | 32µM* | 11µM* | 11µM* | -23% | 12µM*
Cc1cc(C)n(CC(=O)N2CCCC(C)(Cc3ccc4c(c3)OCO4)C2)c(=O)n1 (configuration not stated) | -4% | -21% | i | -2% | -7% | -2% | x | x | x | x
O=C1NC2(CCN(Cc3ccccc3)C2)COc2ccccc21 (configuration not stated) | u | 9%[87.6 µM] | i | 2%[70.6 µM] | -5%[87.6 µM] | u | x | x | x | x
Cc1nc(-c2ccc(OC3CCN(C(=O)c4cc(C)n(C)n4)C3)cc2)no1 (configuration not stated) | u | 2% | i | u | -28% | u | u | u | 1% | u
O=C(N[C@H]1CO[C@H]2[C@@H]1OC[C@@H]2n1nnnc1Oc1ccc(-n2ccnc2)cc1)c1ccc(C(F)(F)F)cc1 | -33% | -3% | i | 11µM* | -18% | 35µM* | 17µM* | 14µM* | 2% | 15µM*
COCCNC(=O)Cc1c[nH]c2ncc(-c3ccccc3)cc12 | u | 7%[87.6 µM] | i | 0%[70.6 µM] | -28%[87.6 µM] | -17%[172 µM] | x | x | x | x
CC(C)C(=O)N1CCC(Oc2ccc3c(cnn3CCC(=O)O)c2)CC1 | u | 3%[87.6 µM] | i | 0%[70.6 µM] | 10%[87.6 µM] | -12%[172 µM] | x | x | x | x
COc1ccc(C2(C(=O)N3CCC4(CC3)C(OC)CN4c3cccc(F)c3)CC2)cc1 (configuration not stated) | u | -10% | i | 11µM* | -11% | 45µM* | u | 14µM* | 2% | -23%
Cn1cccc1CN1CCCC2(C1)C(=NC1CCCC1)NC(=O)N2c1cc(F)cc(F)c1 (configuration not stated) | u | -15% | x | x | -22% | u | x | x | x | x
Cc1nnc(CN2CCN(C)C3(CCC(=O)N(CC(=O)O)CC3)C2)o1 (configuration not stated) | 0% | 0% | i | -2% | -10% | 0% | x | x | x | x
COc1ccc(Nc2ccnc(N3CCN(C(=O)Cc4ccccn4)CC3)n2)cc1 | -29% | -11%[12.5 µM] | x | x | -13% | -30% | x | x | x | x
O=C(N[C@H]1CCN2C(=O)c3cc(-c4cccs4)ccc3NC(=O)[C@H]12)c1cccs1 | u | -4%[87.6 µM] | u | -20%[70.6 µM] | 7%[87.6 µM] | -24%[172 µM] | x | x | x | x

Source: PubChem BioAssay
